The record followed here is PubChem BioAssay (EPA / NIEHS).

What all share (conditions): mRNA level, 48 h; actives raise or lower the signal
Read-out in assay [1]: Cytochrome P450 (CYP2B6), CYP2B6 (gene 1555)
Briefly: LTEA_HepaRG_CYP2B6: Life Technologies and Expression Analysis (LTEA) Assay for Cytochrome P450 (CYP2B6) using HepaRG (AID 2283481). The method in brief: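 HepaRG cells plated 48 h, switched to serum-free induction medium, then dosed 48 h (8 points, half-log from 100 uM, 0.5% DMSO). RNA isolated; CYP2B6 expression measured by qRT-PCR; gain or loss fitted relative to DMSO.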

Read-out in assay [2]: Cytochrome P450 2C19 (Homo sapiens) (UniProt P33261)
In words: LTEA_HepaRG_CYP2C19: Life Technologies and Expression Analysis (LTEA) Assay for CYP2C19 using HepaRG (AID 2283482). The procedure, abridged: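 Transcript levels of CYP2C19 were quantified by qRT-PCR after HepaRG cells were treated for 48 hours with test chemicals up to 100 uM (eight half-log concentrations, 0.5% DMSO vehicle). Gain or loss of signal was fitted relative to DMSO.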

Read-out in assay [3]: CYP2C8 (gene 1558)
Briefly: LTEA_HepaRG_CYP2C8: Life Technologies and Expression Analysis (LTEA) Assay for CYP2C8 using HepaRG (AID 2283483). The method in brief: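 Differentiated HepaRG cells in serum-free induction medium exposed 48 h in duplicate to 8 half-log concentrations from 100 uM in 0.5% DMSO. CYP2C8 mRNA by qRT-PCR normalized to ACTB, GAPDH, POLR2A; bidirectional fit versus DMSO.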

Read-out in assay [4]: CYP4A11 (gene 1579)
Briefly: LTEA_HepaRG_CYP4A11: Life Technologies and Expression Analysis (LTEA) Assay for CYP4A11 using HepaRG (AID 2283486). The method in brief:
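HepaRG, 48 h chem exposure, 8 conc (100 uM top, half-log), 0.5% DMSO vehicle; qRT-PCR readout, housekeeping-gene normalized; bidirectional curve fit vs DMSO baseline.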

Read-out in assay [5]: DNA damage-inducible transcript 3 (DDIT3), DDIT3 (gene 1649)
In words: LTEA_HepaRG_DDIT3: Life Technologies and Expression Analysis (LTEA) Assay for DNA damage-inducible transcript 3 (DDIT3) using HepaRG (AID 2283488). The method in brief:
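HepaRG cells, 48 h after plating, exposed 48 h in serum-free induction medium to 8 half-log concentrations up to 100 uM in 0.5% DMSO, in duplicate. DDIT3 mRNA measured by TaqMan qRT-PCR, normalized to ACTB, GAPDH and POLR2A. Fitted bidirectionally against DMSO.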

Read-out in assay [6]: Pro-epidermal growth factor (Homo sapiens) (UniProt P01133)
In words: LTEA_HepaRG_EGF: Life Technologies and Expression Analysis (LTEA) Assay for Epidermal growth factor (EGF) using HepaRG (AID 2283489). The method in brief:
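HepaRG, 48 h dosing, 100 uM top, half-log x8, 0.5% DMSO. Readout: TaqMan qRT-PCR (Fluidigm array), housekeeping-normalized. Gain or loss of signal fit vs DMSO.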

Read-out in assay [7]: Ezrin (EZR), EZR (gene 7430)
Briefly: LTEA_HepaRG_EZR: Life Technologies and Expression Analysis (LTEA) Assay for Ezrin (EZR) using HepaRG (AID 2283491). The procedure, abridged:
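EZR transcript levels came from Fluidigm qRT-PCR and were normalized to three housekeeping genes after 48 h chemical exposure of HepaRG cells. Dosing used an 8-point half-log series with a 100 uM top concentration in 0.5% DMSO, tested in duplicate; both directions were fitted versus vehicle.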

Read-out in assay [8]: Cytochrome P450 3A7 (Homo sapiens) (UniProt P24462)
Briefly: LTEA_HepaRG_CYP3A7: Life Technologies and Expression Analysis (LTEA) Assay for CYP3A7 using HepaRG (AID 2283492). The method in brief: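 Human HepaRG liver cells, 48 h post-plating, switched to serum-free induction medium and exposed in duplicate for 48 h. Dosing: 100 uM top, half-log dilutions, 8 points, 0.5% DMSO vehicle. Read-out: CYP3A7 mRNA, gain or loss fitted against DMSO baseline.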

Read-out in assay [9]: CYP3A5 (gene 1577)
In words: LTEA_HepaRG_CYP3A5: Life Technologies and Expression Analysis (LTEA) Assay for CYP3A5 using HepaRG (AID 2283493). The method in brief: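 HepaRG cells, plated 48 h then in serum-free induction medium, dosed in duplicate for 48 h with eight half-log concentrations up to 100 uM in 0.5% DMSO. Gene mRNA by Fluidigm TaqMan qRT-PCR, normalized to ACTB, GAPDH, POLR2A.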

Read-out in assay [10]: Fatty Acid-Binding Protein 1 (FABP1), FABP1 (gene 2168)
In words: LTEA_HepaRG_FABP1: Life Technologies and Expression Analysis (LTEA) Assay for Fatty Acid-Binding Protein 1 (FABP1) using HepaRG (AID 2283494). The method in brief: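 Differentiated human HepaRG cells exposed 48 h in serum-free induction medium to eight half-log concentrations up to 100 uM (0.5% DMSO), duplicate. FABP1 mRNA by qRT-PCR, normalised to ACTB, GAPDH, POLR2A; bidirectional fitting against DMSO.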

Read-out in assay [11]: Cytochrome P450 4A22 (Homo sapiens) (UniProt Q5TCH4)
In words: LTEA_HepaRG_CYP4A22: Life Technologies and Expression Analysis (LTEA) Assay for Cytochrome P450 4A22 (CYP4A22) using HepaRG (AID 2283495). The procedure, abridged: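 Readout is CYP4A22 transcript induction or loss, quantified by qRT-PCR and normalized to ACTB, GAPDH and POLR2A. Human HepaRG cells receive test chemicals for 48 h at eight half-log concentrations from 100 uM in 0.5% DMSO.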

Read-out in assay [12]: Cytochrome P450 7A1 (Homo sapiens) (UniProt P22680)
In words: LTEA_HepaRG_CYP7A1: Life Technologies and Expression Analysis (LTEA) Assay for Cytochrome P450 7A1 (CYP7A1) using HepaRG (AID 2283496). The method in brief: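 HepaRG cells plated 48 h, then switched to serum-free induction medium and exposed in duplicate for 48 h to 8-point half-log series from 100 uM in 0.5% DMSO. CYP7A1 mRNA by qRT-PCR (TaqMan), normalized to ACTB/GAPDH/POLR2A; bidirectional fit versus DMSO.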

Read-out in assay [13]: Glutathione S-Transferase (GSTA2), GSTA2 (gene 2939)
Briefly: LTEA_HepaRG_GSTA2: Life Technologies and Expression Analysis (LTEA) Assay for Glutathione S-Transferase (GSTA2) using HepaRG (AID 2283497). The method in brief:
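Differentiated human HepaRG cells were exposed in duplicate for 48 h in serum-free induction medium, 8 points from 100 uM top in half-log steps, 0.5% DMSO. GSTA2 mRNA was measured by TaqMan qRT-PCR, normalized to ACTB, GAPDH and POLR2A; bidirectional fit versus DMSO.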

Read-out in assay [14]: Glutamate-cysteine ligase catalytic (GCLC), GCLC (gene 2729)
Briefly: LTEA_HepaRG_GCLC: Life Technologies and Expression Analysis (LTEA) Assay for Glutamate-cysteine ligase catalytic (GCLC) using HepaRG (AID 2283498). The procedure, abridged: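 Differentiated HepaRG cells exposed 48 h in serum-free induction medium, eight-point half-log series topping at 100 uM in 0.5% DMSO, duplicates. GCLC mRNA by qRT-PCR normalized to ACTB, GAPDH and POLR2A, fitted bidirectionally versus DMSO.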

Read-out in assay [15]: growth arrest and DNA damage 45 (GADD45G), GADD45G (gene 10912)
In words: LTEA_HepaRG_GADD45G: Life Technologies and Expression Analysis (LTEA) Assay for growth arrest and DNA damage 45 (GADD45G) using HepaRG (AID 2283499). The method in brief: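 Gain or loss of GADD45G mRNA, quantified by TaqMan qRT-PCR against three housekeeping genes, is fitted in both directions relative to 0.5% DMSO. Human HepaRG cultures receive test chemical for 48 h at up to 100 uM.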

Read-out in assay [16]: Glutamate-cysteine ligase regulatory (GCLM), GCLM (gene 2730)
In words: LTEA_HepaRG_GCLM: Life Technologies and Expression Analysis (LTEA) Assay for Glutamate-cysteine ligase regulatory (GCLM) using HepaRG (AID 2283500). The procedure, abridged: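 Differentiated HepaRG cells exposed 48 h in serum-free induction medium to eight half-log concentrations up to 100 uM (0.5% DMSO). GCLM mRNA by TaqMan qRT-PCR, normalized to ACTB, GAPDH and POLR2A; bidirectional fit versus DMSO.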

Read-out in assay [17]: Early growth response protein 1 (EGR1) transcription factor, EGR1 (gene 1958)
Briefly: LTEA_HepaRG_EGR1: Life Technologies and Expression Analysis (LTEA) Assay for Early growth response protein 1 (EGR1) transcription factor using HepaRG (AID 2283490). The method in brief:
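Differentiated HepaRG cells in serum-free induction medium exposed 48 hours, duplicate, to 8 half-log concentrations up to 100 uM in 0.5% DMSO. EGR1 mRNA measured by TaqMan qRT-PCR, normalized to ACTB, GAPDH, POLR2A; bidirectional fit versus DMSO.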

Read-out in assay [18]: Cytochrome P450 3A4 (Homo sapiens) (UniProt P08684)
Briefly: LTEA_HepaRG_CYP3A4: Life Technologies and Expression Analysis (LTEA) Assay for CYP3A4 using HepaRG (AID 2283487). The method in brief:
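Differentiated HepaRG cells, plated 48 h, then dosed 48 h in serum-free induction medium with 0.5% DMSO, 8 half-log concentrations up to 100 uM, duplicate. CYP3A4 mRNA by qRT-PCR, normalized to ACTB/GAPDH/POLR2A; bidirectional fit versus DMSO.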

Read-out in assay [19]: CYP2C9 (gene 1559)
Briefly: LTEA_HepaRG_CYP2C9: Life Technologies and Expression Analysis (LTEA) Assay for CYP2C9 using HepaRG (AID 2283484). The procedure, abridged:
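Differentiated human HepaRG cells in serum-free induction medium were exposed 48 h to chemicals in 8-point half-log series from 100 uM (0.5% DMSO), in duplicate. CYP2C9 mRNA was measured by qRT-PCR, normalized to ACTB/GAPDH/POLR2A, with bidirectional fitting versus DMSO.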

Active and inactive are the calls of the source. The calls were made as follows: active = hit-call score of the fitted dose curve at least 0.9, where 1 is the maximum; inactive = score below 0.9.

Sequence of Cytochrome P450 3A7 (Homo sapiens) (P24462 whole entry, looked up): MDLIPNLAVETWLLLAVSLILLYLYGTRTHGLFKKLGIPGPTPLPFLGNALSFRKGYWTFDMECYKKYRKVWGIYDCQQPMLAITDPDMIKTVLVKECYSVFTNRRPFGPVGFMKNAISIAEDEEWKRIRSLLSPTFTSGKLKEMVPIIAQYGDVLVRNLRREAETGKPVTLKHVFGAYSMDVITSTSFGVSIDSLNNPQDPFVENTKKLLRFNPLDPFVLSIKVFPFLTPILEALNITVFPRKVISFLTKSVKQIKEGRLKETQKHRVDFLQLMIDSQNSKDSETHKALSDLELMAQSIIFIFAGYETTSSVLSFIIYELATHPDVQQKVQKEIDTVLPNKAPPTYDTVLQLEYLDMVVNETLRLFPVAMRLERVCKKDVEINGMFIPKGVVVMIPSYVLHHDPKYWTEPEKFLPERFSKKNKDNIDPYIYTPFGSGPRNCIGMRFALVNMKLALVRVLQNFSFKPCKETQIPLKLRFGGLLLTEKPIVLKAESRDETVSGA
Sequence of Cytochrome P450 2C19 (Homo sapiens) (P33261 whole entry, looked up): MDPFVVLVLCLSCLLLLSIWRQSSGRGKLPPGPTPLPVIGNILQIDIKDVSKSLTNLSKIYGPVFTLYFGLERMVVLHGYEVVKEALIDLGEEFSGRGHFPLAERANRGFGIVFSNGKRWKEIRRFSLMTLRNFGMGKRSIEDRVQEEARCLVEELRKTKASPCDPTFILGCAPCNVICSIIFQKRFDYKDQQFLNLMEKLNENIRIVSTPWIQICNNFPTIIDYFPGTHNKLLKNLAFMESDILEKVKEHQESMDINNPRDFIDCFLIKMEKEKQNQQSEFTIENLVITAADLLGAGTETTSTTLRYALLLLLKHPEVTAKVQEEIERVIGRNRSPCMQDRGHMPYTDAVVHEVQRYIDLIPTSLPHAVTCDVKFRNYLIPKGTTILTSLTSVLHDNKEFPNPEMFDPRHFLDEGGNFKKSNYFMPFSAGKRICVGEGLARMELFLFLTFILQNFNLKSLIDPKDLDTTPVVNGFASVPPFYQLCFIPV
Sequence of Cytochrome P450 3A4 (Homo sapiens) (P08684 whole entry, looked up): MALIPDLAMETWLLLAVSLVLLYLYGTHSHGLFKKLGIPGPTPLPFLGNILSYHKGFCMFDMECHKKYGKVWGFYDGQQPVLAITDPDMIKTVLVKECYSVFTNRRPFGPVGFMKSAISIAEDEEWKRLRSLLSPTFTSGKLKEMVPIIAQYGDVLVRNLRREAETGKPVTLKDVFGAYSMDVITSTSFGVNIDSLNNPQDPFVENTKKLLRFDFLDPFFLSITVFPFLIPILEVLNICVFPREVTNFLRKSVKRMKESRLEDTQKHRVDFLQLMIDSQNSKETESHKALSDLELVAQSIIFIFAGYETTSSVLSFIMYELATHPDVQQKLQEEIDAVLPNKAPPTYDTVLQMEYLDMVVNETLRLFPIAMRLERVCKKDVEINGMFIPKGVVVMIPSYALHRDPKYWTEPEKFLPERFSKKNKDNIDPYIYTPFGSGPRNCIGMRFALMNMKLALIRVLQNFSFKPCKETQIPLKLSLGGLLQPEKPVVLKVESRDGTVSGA

With `C=CN1CCCC1=O`, the outcome in assay [1], in assay [2], in assay [3], in assay [4], in assay [5] and in assay [6] was inactive. The molecule was classed as inactive in assay [7], in [8], in assay [9], in assay [10], in assay [11] and in [12]. In addition, the outcome in assay [13], in [14], in [15] and in assay [16] was inactive.

With `Cc1ccc(S(=O)(=O)NC(=O)NN2CCCCCC2)cc1`, the call in assay [5], in assay [6], in assay [17], in assay [7], in assay [10] and in assay [13] was inactive. In addition, the call in assay [14], in assay [15] and in [16] was inactive.

As for `O=C(O)c1cccc(C[C@@H]2COc3ccc(OCc4nc5cc(F)ccc5s4)cc3[C@@H]2O)c1`, the AC50 in assay [1] is 92 µM (active); in assay [2] it was 83.9 µM (active); in assay [3], 84.2 µM (active); in assay [18] it was 78.2 µM (active); in assay [8] it was 82.2 µM (active); in assay [10], 79.3 µM (active). Moreover, the AC50 in assay [11] was 90.8 µM (active); in assay [12] it was 77.6 µM (active); in [15] it was 79.5 µM (active). The molecule was called inactive in [5], in assay [6], in assay [17], in [7], in assay [9] and in assay [13]. Moreover, the call in [14] and in [16] was inactive.

For `Nc1ccn([C@@H]2O[C@H](CO)[C@@H](O)[C@@H]2O)c(=O)n1`, the result in [1], in assay [3], in [19], in assay [4], in assay [5] and in assay [6] was inactive. For the same molecule, the result in [7], in assay [8], in [9], in assay [10], in assay [11] and in [12] was inactive. Further, the molecule was called inactive in [13], in [14], in assay [15] and in assay [16].
